Assay results published in PubChem BioAssay.
Values joined by “and” are separate entries in the source; they are usually repeats but may differ in a detail not shown here. Equal entries are not always repeated. Results filed as inconclusive are left out. Active and inactive are the calls of the source. Unless noted, no rule for the calls is given here.

Key:
[1] = compounds altering circadian rhythm period length – cell-based, LOPAC library, luminescence reporter (AID 2774); settings: circadian reporter cells, at 7 µM, actives lie on both sides;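 also: values are relative to mean of DMSO wells on each plate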
[2] = tested on: Hepatitis C virus NS3 helicase; test: blockers of NS3h binding to ssDNA – biochemical, fluorescence polarization, LOPAC1280 library, primary screen (AID 687035; in the data active = inhibition above about 37%); settings: Purified HCV NS3 helicase, Cy5-dT15 ssDNA binding fluorescence polarization; stronger effect = higher value; concentration not given here
[3] = compounds altering Cy5-DNA-NS3h complex signal – biochemical, LOPAC1280, artefact control for HCV NS3 helicase inhibitor project (AID 687037); settings: Cy5-DNA-NS3h complex fluorescence interference counterscreen
[4] = viability loss with induced miR-34 in A549 – imaging, A549 dox-inducible miR-34, nuclei and caspase counts, primary screen (AID 1347080;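 active = compounds whose cell count with miR-34 switched on is under 0.7 times the count with it off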); settings: A549 miR-34 inducible, Hoechst nuclei count, 48 h
[5] = galactose survival enhancers in mitochondrial complex I cybrids – cell-based, galactose medium, ATP luminescence, primary screen (AID 1645843;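 active = z-score of at least 1.8 in each of two replicates, scored against plate mean and spread of sample wells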;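 also: positive z means more ATP and so rescue of galactose-driven cybrid death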); settings: complex I mutant cybrid cells, 72 h, stronger effect = higher value
[6] = biological target: ATP-dependent translocase ABCB1 (Homo sapiens) (UniProt P08183); test: P-glycoprotein substrate transport blockade – cell-based (AID 377; in the data active = fluorescence slope change above about 50%); settings: MDR1-expressing cells, fluorescent substrate accumulation slope; stronger effect = higher value; concentration not given here
Chain of ATP-dependent translocase ABCB1 (Homo sapiens) (P08183 whole entry, looked up): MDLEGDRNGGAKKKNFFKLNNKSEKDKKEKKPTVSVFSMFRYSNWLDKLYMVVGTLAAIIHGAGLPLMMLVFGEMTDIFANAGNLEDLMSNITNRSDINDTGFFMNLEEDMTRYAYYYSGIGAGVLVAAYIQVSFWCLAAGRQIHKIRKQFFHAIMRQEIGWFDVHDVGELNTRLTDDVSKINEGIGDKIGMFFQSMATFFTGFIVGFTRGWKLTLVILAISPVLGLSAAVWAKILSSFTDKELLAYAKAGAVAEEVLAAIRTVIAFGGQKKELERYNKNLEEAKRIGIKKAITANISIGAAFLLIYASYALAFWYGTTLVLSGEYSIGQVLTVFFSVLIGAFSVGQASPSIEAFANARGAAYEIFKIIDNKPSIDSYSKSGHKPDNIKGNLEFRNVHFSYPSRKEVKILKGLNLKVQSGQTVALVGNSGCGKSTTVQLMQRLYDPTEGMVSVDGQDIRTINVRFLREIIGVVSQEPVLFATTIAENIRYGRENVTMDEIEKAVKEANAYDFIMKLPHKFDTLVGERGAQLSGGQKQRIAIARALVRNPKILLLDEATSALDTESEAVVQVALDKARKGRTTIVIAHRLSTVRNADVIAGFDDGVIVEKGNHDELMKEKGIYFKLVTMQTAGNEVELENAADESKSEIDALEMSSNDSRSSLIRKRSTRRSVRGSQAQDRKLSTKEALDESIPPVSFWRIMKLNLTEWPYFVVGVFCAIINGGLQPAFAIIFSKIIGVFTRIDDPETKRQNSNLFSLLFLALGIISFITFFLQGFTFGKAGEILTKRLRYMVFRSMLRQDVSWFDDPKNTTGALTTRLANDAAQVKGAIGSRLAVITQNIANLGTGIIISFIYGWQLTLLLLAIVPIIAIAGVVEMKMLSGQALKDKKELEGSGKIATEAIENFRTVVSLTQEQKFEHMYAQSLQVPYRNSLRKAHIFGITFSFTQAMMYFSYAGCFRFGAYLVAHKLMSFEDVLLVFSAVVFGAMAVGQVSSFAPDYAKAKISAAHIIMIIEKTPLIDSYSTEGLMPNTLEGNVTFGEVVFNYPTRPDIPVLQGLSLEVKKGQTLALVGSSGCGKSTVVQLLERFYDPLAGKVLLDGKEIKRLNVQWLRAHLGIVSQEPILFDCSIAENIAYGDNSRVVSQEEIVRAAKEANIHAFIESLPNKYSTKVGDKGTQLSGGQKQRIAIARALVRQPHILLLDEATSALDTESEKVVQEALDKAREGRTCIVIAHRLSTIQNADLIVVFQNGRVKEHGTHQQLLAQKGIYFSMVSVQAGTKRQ

[7] = compounds altering viability of human ES cells (AID 493140); settings: human embryonic stem cell survival screen; stronger effect = higher value;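 also: cells exposed to compounds for four days before counting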
[8] = P. berghei load reduction in hepatocytes – cell-based, HepG2, luciferase luminescence, HepG2 viability, primary screen (AID 624349; in the data active = parasite load remaining mostly below about 12%, no sharp cut-off; inactive = mostly above about 10%;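 also: 100% = mean of DMSO negative control wells on the same plate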); settings: P. berghei liver stage in HepG2, luciferase luminescence, concentration not given here; parasite load remaining: stronger effect = lower value; viability: measured here: HepG2 viability without parasites
[9] = stronger effect = lower value, cell number ratio, induced over uninduced
[10] = measured here: relative caspase fold change +Dox/-Dox
[11] = measured here: total cells with miR-34 induction, stronger effect = lower value
[12] = measured here: total cells without miR-34 induction

Compound	period change [1]	inhibition [2]	fluorescence ratio (interference) [3]	fold change [4, 9]	fold change [4, 10]	cell count [4, 11]	cell count [4, 12]	z-score [5]	fluorescence slope change [6]	survival [7]	parasite load remaining [8]	viability [8]
Nc1ccn([C@@H]2O[C@H](CO)[C@@H](O)[C@@H]2O)c(=O)n1	-0.07 h (inactive)	-4% (inactive)	0.9 (inactive)	0.984 (inactive)	1.55	1860	1890	-0.93 (inactive)				
O=C1O/C(=C/Br)CCC1c1cccc2ccccc12 (stereo not drawn)	-0.24 h (inactive)	0% (inactive)	1 (inactive)	0.964 (inactive)	0.87	4330	4490					
N#C/C(=C\c1ccc(O)c(O)c1)C(=O)NCCCNC(=O)/C(C#N)=C/c1ccc(O)c(O)c1	-0.285 h (inactive)	37% (active)	1 (inactive)	0.987 (inactive)	1.18	9720	9850	-0.275 (inactive)				
NCCC1CCCC(CCN)N1 (stereo not drawn)	0.21 h (inactive)	-7% (inactive)	0.9 (inactive)	1.09 (inactive)	1.24	10800	9840	0.405 (inactive)				
N=S(=O)(O)Cc1noc2ccccc12	0.1 h (inactive)	1% (inactive)	1 (inactive)	0.955 (inactive)	2.62	9240	9680	0.5 (inactive)				
CCSC(N)=Nc1ccc(C(F)(F)F)cc1	0.125 h (inactive)			1.02 (inactive)	0.833	5930	5830					
NC(N)=N[C@@H](CCC(=O)O)C(=O)O	0.01 h (inactive)	-3% (inactive)	1 (inactive)	0.954 (inactive) and 0.929 (inactive)	1.36 and 1.31	9760 and 6110	10200 and 6580	0.175 (inactive)				
C[N+](C)(C)CCOP(=O)(O)OP(=O)([O-])OC[C@H]1O[C@@H](n2ccc(N)nc2=O)C(O)[C@H]1O (stereo partly drawn)		-3% (inactive)	1 (inactive)	1.01 (inactive)	1.19	10900	10800	0.115 (inactive)				
NC(=S)c1ccc[n+]([C@@H]2O[C@@H](COP(=O)([O-])OP(=O)(O)OC[C@H]3O[C@@H](n4cnc5c(N)ncnc54)C(OP(=O)(O)O)[C@H]3O)C(O)C2O)c1 (stereo partly drawn)	0.055 h (inactive)	-5% (inactive)	1 (inactive)	0.943 (inactive)	1.17	10100	10700	0.57 (inactive)				
N.N.N.N.N.N.N.N.N.N.N.N.N.N.O.O.[Cl-].[Cl-].[Cl-].[Cl-].[Cl-].[Cl-].[Ru+4].[Ru+5].[Ru+5]	0.18 h (inactive)	-98% (inactive)	0 (active)	1.03 (inactive)	0.871	10700	10400	-0.735 (inactive)				
CC[C@@H]1Cc2cc(O)ccc2C2=C1c1ccc(O)cc1C[C@H]2CC	-0.02 h (inactive)	0% (inactive)	1 (inactive)	1.3 (inactive)	0.93	4580	3520	-0.765 (inactive)				
Cc1nc(N=Nc2cc(S(=O)(=O)O)c3cc([N+](=O)[O-])cc(S(=O)(=O)O)c3c2)c(COP(=O)(O)O)c(C=O)c1O	-0.275 h (inactive)	58% (active)	0.8 (active)	1.02 (inactive)	1.61	10500	10300	1.9 (active)				
O=C1C=CC(=O)c2c1ccc1c2ccc2ccccc21				0.87 (inactive)	1.13	7950	9140		25.9% (inactive)	5.83 (inactive)	14.2% (inactive) and 61.1% (inactive)	64.9% and 72.9%
NCCC(=O)NCCc1cnc[nH]1	0.085 h (inactive)			0.903 (inactive)	1.35	9030	10000			7.75 (inactive)	133% (inactive) and 73.6% (inactive)	94% and 70.5%
N=c1ccn2c(n1)OC1[C@@H](O)[C@@H](CO)O[C@H]12 (stereo partly drawn)	-0.115 h (inactive)	-5% (inactive)	1 (inactive)	1.14 (inactive)	1.55	1970	1730	-1.23 (inactive)				
Oc1ccc(Cn2cc[nH]c2=S)cc1	0.16 h (inactive)	-4% (inactive)	1 (inactive)	0.942 (inactive)	1.11	9950	10600	0.15 (inactive)				
CNc1ncnc2c1ncn2[C@H]1C[C@H](OP(=O)(O)O)[C@@H](COP(=O)(O)O)O1	-0.03 h (inactive)	-4% (inactive)	1 (inactive)	1.08 (inactive)	1.03	10600	9840	0.465 (inactive)				
CCCCCC(O)c1cccc(OCc2ccc3ccccc3n2)c1 (stereo not drawn)	0.015 h (inactive)	1% (inactive)	0.9 (inactive)	0.911 (inactive) and 0.978 (inactive)	1.06 and 0.946	5590 and 5690	6140 and 5820			78.8 (inactive)		
O=C(O)CCC/C=C\C[C@@H]1[C@@H](/C=C/[C@H](O)C2Cc3ccccc3C2)[C@@H](F)C[C@@H]1O	-0.195 h (inactive)	-2% (inactive)	1 (inactive)	0.962 (inactive) and 0.866 (inactive)	1.71 and 1.08	9120 and 5490	9480 and 6340	0.805 (inactive)				
O=C(O)CCC(=O)N1CCCC1C(=O)O (stereo not drawn)	-0.225 h (inactive)	-2% (inactive)	1 (inactive)	0.97 (inactive)	1.16	9450	9740	0.565 (inactive)				
Cc1ccc2c(c1)C(N1CCN(C)CC1)=Nc1cccnc1N2	0.2 h (inactive)	-2% (inactive)	1 (inactive)	1 (inactive)	1.15	8670	8630	0.01 (inactive)				
